Structures are written as SMILES. Unmarked numbers belong to inactive results. The rule behind the calls is not given here.

Pantothenate synthetase (Mycobacterium tuberculosis (strain ATCC 25618 / H37Rv)), sequence (P9WIL5 whole entry, looked up): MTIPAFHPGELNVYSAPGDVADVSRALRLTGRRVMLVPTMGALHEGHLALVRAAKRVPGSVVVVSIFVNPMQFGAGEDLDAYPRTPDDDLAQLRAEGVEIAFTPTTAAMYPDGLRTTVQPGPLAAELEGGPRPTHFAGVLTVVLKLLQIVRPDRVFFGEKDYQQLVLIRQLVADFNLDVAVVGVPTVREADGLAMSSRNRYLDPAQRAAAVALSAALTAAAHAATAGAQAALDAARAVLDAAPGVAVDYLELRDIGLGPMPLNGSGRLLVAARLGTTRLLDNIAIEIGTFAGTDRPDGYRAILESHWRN

This test concerns the target Pantothenate synthetase (Mycobacterium tuberculosis (strain ATCC 25618 / H37Rv)) (UniProt P9WIL5). The experiment in a line: Recombinant Mtb pantothenate synthetase (PanC) inhibitors, coupled enzyme, confirmatory (AID 375).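 Note: 0% = full reaction with vehicle and 100% = no enzyme background.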 Particulars: coupled enzyme assay; at 10 µM, active compounds read high.
On to `C=CCn1c(Br)nc2c1c(=O)[nH]c(=O)n2C`, for which the inhibition – broadly, the drop in the measured response relative to a control, in per cent – was 0%.
For the compound `Cn1cccc1C(=O)NC(=O)CSc1nnc(C2CC2)n1-c1ccccc1`, the inhibition is 0%.
Turning to `COC(=O)CSc1nc(C)c(C(C)=O)cc1C#N`, the inhibition is 10%.
For the compound `COC(=O)Cc1csc(N)n1`, the inhibition is 0%.
As for `O=C(CSc1nnc(C2CC2)n1Cc1ccccc1)c1ccc(S(=O)(=O)N2CCOCC2)cc1`, the inhibition was 0%.
Turning to `O=C(Nc1sc2c(c1C(=O)NCc1ccco1)CCCC2)c1ccc2c(c1)OCO2`, the inhibition is 1%.
The figure for `O=C1CC(c2ccco2)CC(O)=C1C=NCC1NCCc2ccccc21` (configuration not stated) is 0%; for `COc1ccc(N2CCN(C(=O)CSc3nnc4n3C(C)(C)Cc3ccccc3-4)CC2)cc1` it is 0%.
Turning to `CCOC(=O)C(C#N)C(c1cccnc1)c1c(C)[nH][nH]c1=O` (configuration not stated), the inhibition was 3%.
Then `CCOC(=O)c1ccc2[nH]c(C)c(CN3CCN(C)CC3)c(=O)c2c1`, with 0%.
In the case of `CCSc1nnc(NC(=O)c2nn(C(C)C)c(=O)c3ccccc23)s1`, the inhibition was 1%.
Consider `CC1CCN(CCCNC(=O)c2cn(C)c3ccc(S(=O)(=O)N4CCCC4)cc3c2=O)CC1`, for which the inhibition was 0%.
The figure for `COc1ccc(OC)c(C(=O)c2ccc(C(=O)O)cc2)c1` is 0%; for `Cc1[nH]c(=O)[nH]c(=O)c1S(=O)(=O)N1c2ccc(F)cc2CCC1C` (configuration not stated) it is 0%; for `O=C1C2C3C=CC(C3)C2C(=O)N1Cc1ccccc1` (configuration not stated) it is 6%.
Take `CCOc1ccccc1C(=O)NCC(=O)OCC(=O)N1C(C)CCCC1C` (configuration not stated): the inhibition is 7%.
On to `Cc1cccc(-n2nnnc2SCc2csc(-c3ccccc3)n2)c1`, for which the inhibition was 0%.

The values are drawn from PubChem BioAssay.
